Assay outcomes from PubChem BioAssay.
Bim-Mcl-1 – inhibitors of Bim peptide binding to Mcl-1, primary screen, biochemical, bead-based flow cytometry, multiplex; Bim peptide-Mcl-1 binding; inhibition, % at 10 µM; actives 0.1% (n = 190,000); in the data active means inhibition above about 40%
Mcl1-Noxa inh – Mcl-1/Noxa binding inhibitors, primary screen, biochemical, TR-FRET, 1536-well. actives 1.5% (n = 220,000). inhibition, % at 21.7 µM. Induced myeloid leukemia cell differentiation protein Mcl-1 (Homo sapiens), Q07820. TR-FRET Mcl-1/Noxa peptide binding, 2 h;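 active means compounds that cut the protein-peptide binding signal by more than 50% relative to plate controls in a single-dose test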;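 further: His-tagged Mcl-1 with rhodamine Noxa BH3 peptide and terbium anti-His antibody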
MCL1 BIM primary – inhibitors of MCL1 binding to BIM-BH3, primary screen, biochemical, fluorescence polarization. Induced myeloid leukemia cell differentiation protein Mcl-1 (Homo sapiens), Q07820. GST-MCL1 / FITC-Bim-BH3 fluorescence polarization. inhibition, % at 10.9 µM. actives 0.68% (n = 320,000);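 active means inhibition above the mean inhibition of all tested compounds plus 3 SD, set per campaign, cut at about 40% in these data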;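 further: higher means more loss of mP so more displacement of Bim peptide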
BCLXL inh – inhibitors of human Bcl-xL, primary screen, biochemical, fluorescence polarization, HTS; Bcl-2-like protein 1 (Homo sapiens), Q07817; GST-Bcl-xL / FITC-Bim BH3 peptide fluorescence polarization; inhibition, % at 10.9 µM; actives 0.7% (n = 320,000); AID 2129, 2009;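 active means inhibition above the mean of all tested compounds plus 3 SD, cutoff set per campaign, cut at about 30% in these data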;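 further: inhibitors lower millipolarization by displacing the labeled peptide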
Target sequence (Q07817 whole entry, looked up): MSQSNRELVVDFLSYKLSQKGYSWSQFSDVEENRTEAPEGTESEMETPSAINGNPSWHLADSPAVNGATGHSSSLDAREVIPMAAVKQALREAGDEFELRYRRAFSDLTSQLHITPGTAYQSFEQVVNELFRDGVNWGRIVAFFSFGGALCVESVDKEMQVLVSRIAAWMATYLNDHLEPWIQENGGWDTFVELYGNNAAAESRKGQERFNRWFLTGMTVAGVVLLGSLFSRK
GLD-1 TGE inh – GLD-1/TGE RNA complex disruptors, primary screen, biochemical, fluorescence polarization; Female germline-specific tumor suppressor gld-1 (Caenorhabditis elegans), Q17339; purified GLD-1 + fluorescein TGE RNA; inhibition, % at 5.96 µM; actives 0.44% (n = 320,000); AID 2280, 2010;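 active means percent inhibition above a per-plate cutoff, the plate mean of test compounds plus 3 SD, cut at about 30% in these data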
Target sequence (Q17339 whole entry, looked up): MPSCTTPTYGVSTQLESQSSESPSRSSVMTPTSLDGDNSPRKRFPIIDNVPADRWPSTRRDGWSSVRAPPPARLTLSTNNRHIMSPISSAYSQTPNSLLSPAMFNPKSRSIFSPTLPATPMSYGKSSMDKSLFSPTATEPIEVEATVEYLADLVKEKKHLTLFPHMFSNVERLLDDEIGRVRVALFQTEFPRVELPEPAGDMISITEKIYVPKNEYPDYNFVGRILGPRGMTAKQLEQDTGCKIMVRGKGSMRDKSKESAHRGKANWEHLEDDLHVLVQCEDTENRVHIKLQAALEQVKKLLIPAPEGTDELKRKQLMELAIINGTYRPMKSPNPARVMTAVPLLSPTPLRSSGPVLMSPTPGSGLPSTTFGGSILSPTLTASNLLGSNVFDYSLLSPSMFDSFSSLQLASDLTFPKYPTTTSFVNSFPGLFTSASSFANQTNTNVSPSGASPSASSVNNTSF
Mcl1 Bid PPI – Mcl-1/Bid binding inhibitors, primary screen, biochemical, TR-FRET, 1536-well | Induced myeloid leukemia cell differentiation protein Mcl-1 (Homo sapiens), Q07820 | TR-FRET Mcl-1/Bid-Dy647 peptide binding | inhibition, % at 21.7 µM | actives 0.97% (n = 220,000) | AID 1021, 2008;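 active means compounds that cut the binding signal by more than half at the single screening dose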;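 further: His-tagged Mcl-1 with europium anti-His antibody binding Bid BH3 peptide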
GLD-1 TGE cf – GLD-1/TGE RNA binding inhibitors, retest, confirmation, biochemical, fluorescence polarization, triplicate; inhibition, % at 5.96 µM; actives 10% (n = 550); GLD-1/FL-TGE RNA fluorescence polarization; shares compounds with GLD-1 TGE inh;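 active means average inhibition across triplicates above the hit cutoff set in the primary screen, cut at about 32% in these data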
A number is an active result. Sampled rows, rich in hits. Any-hit rate of the full collection: about 2.3%.

NS(=O)(=O)c1ccc2c(c1)C1C=CCC1C(C1CC=CCC1)N2 (stereo unspecified) was read as Bim-Mcl-1 inactive, Mcl1-Noxa inh inactive, MCL1 BIM primary 44, BCLXL inh 46, GLD-1 TGE inh 34, Mcl1 Bid PPI inactive and GLD-1 TGE cf inactive.
NC(=O)CC(CC(=O)OCc1ccccc1)c1ccccc1 (stereo unspecified) was read as MCL1 BIM primary inactive, BCLXL inh inactive and GLD-1 TGE inh inactive.
Screening O=c1oc2cc(O)ccc2cc1S(=O)(=O)c1ccccc1 returned MCL1 BIM primary inactive, BCLXL inh inactive, GLD-1 TGE inh 40 and GLD-1 TGE cf inactive.
COCCn1nnnc1C(c1cccs1)N1CCN2CCCC2C1 (stereo unspecified) was read as Bim-Mcl-1 inactive, Mcl1-Noxa inh inactive, MCL1 BIM primary inactive, BCLXL inh inactive, GLD-1 TGE inh inactive and Mcl1 Bid PPI inactive.
`CN(C)/C=C/C(=O)c1ccc(Cl)cc1Cl` gave Bim-Mcl-1 inactive, Mcl1-Noxa inh inactive, MCL1 BIM primary inactive, BCLXL inh inactive, GLD-1 TGE inh inactive and Mcl1 Bid PPI inactive.
Screening O=C(CN(C1CCCCC1)C1CCCCC1)N1CCc2ccccc2C1 returned Bim-Mcl-1 inactive, Mcl1-Noxa inh inactive, MCL1 BIM primary inactive, BCLXL inh inactive, GLD-1 TGE inh 39, Mcl1 Bid PPI inactive and GLD-1 TGE cf inactive.
`Nc1nc(-c2cccs2)c(CC(=O)O)s1` gave Bim-Mcl-1 inactive, Mcl1-Noxa inh inactive, MCL1 BIM primary inactive, BCLXL inh inactive, GLD-1 TGE inh inactive and Mcl1 Bid PPI inactive.
For Cc1ccc(CS(=O)(=O)Cc2ccc(C(=O)NC3CC3)o2)cc1 the results were MCL1 BIM primary inactive, BCLXL inh inactive, GLD-1 TGE inh 33 and GLD-1 TGE cf inactive.
Screening CCN(c1ccccc1)S(=O)(=O)c1ccc(Cl)c(NC(=O)CSc2n[nH]c(N)n2)c1 returned Bim-Mcl-1 inactive, Mcl1-Noxa inh inactive, MCL1 BIM primary inactive, BCLXL inh inactive, GLD-1 TGE inh 39, Mcl1 Bid PPI inactive and GLD-1 TGE cf inactive.
Screening NNC(=O)COc1ccc(F)cc1 returned Bim-Mcl-1 inactive, Mcl1-Noxa inh inactive, MCL1 BIM primary inactive, BCLXL inh inactive, GLD-1 TGE inh inactive and Mcl1 Bid PPI inactive.
For COc1ccc2[nH]c(=O)c(CN(C(=O)NC3CCCCC3)C3CCCCC3)cc2c1 the results were Bim-Mcl-1 inactive, Mcl1-Noxa inh inactive, MCL1 BIM primary inactive, BCLXL inh inactive, GLD-1 TGE inh inactive and Mcl1 Bid PPI inactive.
For COc1ccccc1-c1cnn2c(NC3CCCC3)cc(C)nc12 the results were MCL1 BIM primary inactive, BCLXL inh inactive, GLD-1 TGE inh 66 and GLD-1 TGE cf inactive.
Screening CCn1c(SCC(=O)Nc2ccccc2)nc2ccccc2c1=O returned MCL1 BIM primary inactive, BCLXL inh inactive and GLD-1 TGE inh inactive.
For COC(=O)c1cc2c(-c3ccccc3)cc3ccccn3c-2c1C(=O)OC the results were Bim-Mcl-1 inactive, Mcl1-Noxa inh inactive, MCL1 BIM primary 48, BCLXL inh 36, GLD-1 TGE inh 31, Mcl1 Bid PPI inactive and GLD-1 TGE cf inactive.
COc1ccc(C(C)=O)cc1COC(=O)c1c(C)noc1C was read as Bim-Mcl-1 inactive, Mcl1-Noxa inh inactive, MCL1 BIM primary inactive, BCLXL inh inactive, GLD-1 TGE inh inactive and Mcl1 Bid PPI inactive.
Nc1c(C(=O)OCC(=O)Nc2ccccc2Br)[nH]c(=O)[nH]c1=O was read as GLD-1 TGE inh 39 and GLD-1 TGE cf inactive.
For Nc1nnnn1/N=C/c1cc(Cl)ccc1O the results were MCL1 BIM primary inactive, BCLXL inh inactive, GLD-1 TGE inh 38 and GLD-1 TGE cf 46.
Screening CC(/C=C1\SC(=S)N(NC(=O)c2ccccc2C)C1=O)=C\c1ccccc1 returned Bim-Mcl-1 inactive, Mcl1-Noxa inh inactive, MCL1 BIM primary inactive, BCLXL inh inactive, GLD-1 TGE inh inactive and Mcl1 Bid PPI inactive.
`CCOC(=O)C1CC(=O)c2cc(OC)c(OC)cc2C1` (stereo unspecified) gave Mcl1-Noxa inh inactive, MCL1 BIM primary inactive, BCLXL inh inactive, GLD-1 TGE inh 60, Mcl1 Bid PPI inactive and GLD-1 TGE cf inactive.
Screening CNS(=O)(=O)c1cc(S(=O)(=O)NC)c2cccc3c2c1NC3=O returned MCL1 BIM primary inactive, BCLXL inh inactive and GLD-1 TGE inh inactive.
`COC(=O)c1c(C(=O)OC)c2cccc3cc(-c4ccccc4)c4ccc1c4n32` gave Bim-Mcl-1 inactive, Mcl1-Noxa inh inactive, MCL1 BIM primary inactive, BCLXL inh inactive, GLD-1 TGE inh 31, Mcl1 Bid PPI inactive and GLD-1 TGE cf inactive.
CC1CCN(Cc2c(C(=O)N3CCc4ccccc4C3)nc3ccc(Cl)cn23)CC1 was read as MCL1 BIM primary inactive, BCLXL inh inactive and GLD-1 TGE inh inactive.
Screening COCC(=O)NCCc1ccc(S(N)(=O)=O)cc1 returned Bim-Mcl-1 inactive, Mcl1-Noxa inh inactive, MCL1 BIM primary inactive, BCLXL inh inactive, GLD-1 TGE inh inactive and Mcl1 Bid PPI inactive.
`CN(CC(=O)Nc1ccccc1Cl)C1CCCCC1` gave MCL1 BIM primary inactive, BCLXL inh inactive and GLD-1 TGE inh inactive.
`CCOC(=O)N1CCN(C2=Nc3cccc4cccc2c34)CC1` gave Bim-Mcl-1 inactive, Mcl1-Noxa inh inactive, MCL1 BIM primary inactive, BCLXL inh 39, GLD-1 TGE inh 49, Mcl1 Bid PPI inactive and GLD-1 TGE cf inactive.
For CC12CCC(=O)N1C(C(=O)OCC(=O)Nc1cccc(S(=O)(=O)N3CCCCCC3)c1)CS2 (stereo unspecified) the results were Bim-Mcl-1 inactive, Mcl1-Noxa inh inactive, MCL1 BIM primary inactive, BCLXL inh inactive, GLD-1 TGE inh inactive and Mcl1 Bid PPI inactive.
For Cc1nc(-n2nnc3ccccc32)c2c3c(sc2n1)CCCC3 the results were Bim-Mcl-1 inactive, Mcl1-Noxa inh inactive, MCL1 BIM primary inactive, BCLXL inh inactive, GLD-1 TGE inh inactive and Mcl1 Bid PPI inactive.
